{"source": "ChEMBL document CHEMBL4513216", "about": "“Probing the Open Global Health Chemical Diversity Library for Multistage-Active Starting Points for Next-Generation Antimalarials” (ACS Infect Dis, 2020)", "note": "Screen size: about 68,000 compounds; about 2,700 (4%) showed an effect of 50% or more. The entries come from a sample that favours strong results as a whole.", "data": [{"system": "Plasmodium berghei", "assay": "Screen against P. berghei liver stage (PbLuc), transformed with Luciferase, at 2uM", "format": "functional, HepG2", "settings": "tested at 2 uM", "units": {"INHIBITION": "%"}, "values": [{"smiles": "CCCNC(c1cccnc1)c1ccc(F)cc1F", "note": "(stereo unspecified)", "INHIBITION": -3.32}, {"smiles": "O=C(CNC(=O)C1CCCC1)NCC(O)c1ccc2ccccc2c1", "note": "(stereo unspecified)", "INHIBITION": 9.78}, {"smiles": "Cc1nn(CCO)c(C)c1CN1CCN(C2CCCCC2)C(=O)C1", "INHIBITION": 57.21}, {"smiles": "O=C1NCCN(CC2CC2)C12CCN(Cc1ccco1)CC2", "INHIBITION": 61.9}, {"smiles": "COc1ccc(S(=O)(=O)NCCCc2ccc(N(C)C)cc2)cc1F", "INHIBITION": 25.53}, {"smiles": "CCc1ncc2c(n1)CN(C(C)C(=O)N1CCOCC1)CC2", "note": "(stereo unspecified)", "INHIBITION": 1.42}, {"smiles": "Clc1cnccc1N1CCCOCC1", "INHIBITION": -149.33}, {"smiles": "CCc1nnc2n1CCN(C(=O)Cc1csc(-c3ccco3)n1)C2", "INHIBITION": -5.2}, {"smiles": "CC(C)c1ncc(CN2CCCC(CO)C2)cn1", "note": "(stereo unspecified)", "INHIBITION": 1.42}, {"smiles": "CCC(C)NC(=O)c1cccc(CNCc2csc(C(C)C)n2)c1", "note": "(stereo unspecified)", "INHIBITION": -21.15}, {"smiles": "COc1cnc(N2C[C@H](CO)C[C@H](CN3CCOCC3)C2)nc1", "INHIBITION": -3.87}, {"smiles": "COc1ccccc1S(=O)(=O)N1CCN(C)[C@@H]2CS(=O)(=O)C[C@@H]21", "INHIBITION": 40.88}, {"smiles": "CCOC(=O)c1c(NC(=O)CN2CCN(C(C)=O)CC2)sc2c1CCC2", "INHIBITION": 25.47}, {"smiles": "Cc1ccc(C(=O)N2C[C@H]3CC[C@@H](C2)N(Cc2ccccc2)C3)cn1", "INHIBITION": -17.44}, {"smiles": "N#Cc1ccc(NCc2cccc(COC3CCOCC3)c2)nc1", "INHIBITION": 66.24}, {"smiles": "CC1c2ncc(COCC3CC3)n2CCN1C(=O)c1ccnn1C", "note": "(stereo unspecified)", "INHIBITION": 21.67}, {"smiles": "CCN(CC)S(=O)(=O)CC(=O)N1CCc2ccc(C)cc21", "INHIBITION": -13.17}, {"smiles": "CC1=N[C@@]2(CC[C@@H]3CN(CC4CC4)C[C@@H]32)C(=O)N1CC(C)C", "INHIBITION": 28.85}, {"smiles": "CN(C)c1ncccc1CNC(=O)NCc1ccco1", "INHIBITION": 37.15}, {"smiles": "CCCc1nccn1-c1ccc(C(C)O)cc1", "note": "(stereo unspecified)", "INHIBITION": 10.23}, {"smiles": "O=C(c1c[nH]c(=O)[nH]c1=O)N1CCCC(c2cnccn2)C1", "note": "(stereo unspecified)", "INHIBITION": -15.93}, {"smiles": "O=S(=O)(c1cccc(F)c1)N1C[C@H]2CC[C@@H](C1)N(Cc1ccccc1)C2", "INHIBITION": -13.58}, {"smiles": "CSCC[C@H](N)c1nnc(SCc2cc(C)ccc2C)o1", "INHIBITION": 17.15}, {"smiles": "Cc1nnc(CNC(=O)[C@@H]2C[C@H](NC(=O)C(C)(C)C)CN2C)[nH]1", "INHIBITION": -4.77}, {"smiles": "CC(=O)c1cccc(NC(=O)Cn2cnc(-c3cccs3)cc2=O)c1", "INHIBITION": 50.7}, {"smiles": "Cc1nn(C)c(N2CCOCC2)c1CNCc1ccnc(N(C)C)c1", "INHIBITION": 17.11}, {"smiles": "CC(C)(C)n1cc(C(=O)N2CCN(Cc3cccnc3)CC2)cn1", "INHIBITION": -3.57}, {"smiles": "CCOc1ccc(S(=O)(=O)NCCc2ccc(N(C)C)cc2)cc1F", "INHIBITION": 21}, {"smiles": "CN(C)C(C(=O)N1CCN(CCn2cccc2)CC1)c1cccc(F)c1", "note": "(stereo unspecified)", "INHIBITION": 69.67}, {"smiles": "O=C(c1ccccc1)N1CCOC2(CCN(Cc3cccs3)CC2)C1", "INHIBITION": 20.51}, {"smiles": "COCCOc1ccccc1NC(C)C(=O)NC(=O)NC(C)(C)C", "note": "(stereo unspecified)", "INHIBITION": -19.21}]}]}
